Pf growth 96h: P. falciparum growth inhibition at 96 hour, primary screen for plastid delayed-death inhibitors | P. falciparum luciferase reporter growth, 96 h | Potency, µM (doses to about 28.7 µM), without a hit: at the top dose activity change, negative = inhibition, actives largely listed as inhibitors | actives 6.9% (n = 320,000) | AID 504834; also: % is scaled to controls: 0 for no effect and ±100 for the full control effect
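Cell-based qHTS: luciferase-tagged P. falciparum in erythrocytes (2% hematocrit, 0.05% parasitemia final) incubated with compounds for 96 hours, 37 C, 5% CO2; luciferase detection reagent then added and luminescence measured.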
AMA1 RON2 block: inhibitors of Plasmodium falciparum AMA1-RON2 interaction. Potency, µM (titrated, usually from 58.2 µM), for the others: at the highest dose activity change, negative = inhibition, hits mostly inhibitors. actives 0.2% (n = 360,000). AlphaScreen AMA1-biotinylated RON2 peptide binding. AID 720542;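 also: 0% = vehicle wells and -100% = peptide control; nearly all actives have a fitted effect of over 45% in size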
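AMA1 (3D7) with his tag at 25 nM final met compounds first, then biotinylated RON2 peptide at 25 nM; detection used donor plus acceptor beads, 10 µg/mL apiece, read by AlphaScreen after 30 min at room temperature.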
Sm TGR inh: blocks Schistosoma mansoni thioredoxin glutathione reductase; Potency, µM (series often up to 114 µM), for inactives: at the top dose activity change, negative = inhibition, actives largely listed as inhibitors; actives 3% (n = 360,000); purified TGR, DTNB reduction, TNB absorbance 405 nm; Q962Y6; also: % is scaled to controls: 0 for no effect and ±100 for the full control effect; nearly all actives have a fitted effect of over 60% in size
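First, TGR (20 nM dispensed) and NADPH were mixed with compound. Second, a 15 min room-temperature incubation followed. Third, further NADPH and then DTNB were added to start the reaction. Finally, TNB absorbance was monitored kinetically.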
NS1 function inh: inhibitors of influenza NS1 protein function; Potency, µM (titrated, usually from 46.1 µM), for inactives: at the highest dose activity, positive = more growth; actives 0.4% (n = 270,000); AID 2326; calls by dose curve; also: actives are rising curves; nearly all actives have a fitted effect of over 50% in size
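Growth recovery, yeast-based: influenza A NS1 expressed in S. cerevisiae causes slow growth, and suppressors are detected by OD600. The parent strain without NS1 is used as positive control.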
Pf growth 48h: inhibits P. falciparum growth in the first generation, 48 h; P. falciparum luciferase growth in erythrocytes, 48 h; Potency, µM (doses to about 28.7 µM), for inactives: at the top dose activity change, negative = inhibition, most hits filed as inhibitors; actives 5.9% (n = 310,000); also: % is scaled to controls: 0 for no effect and ±100 for the full control effect
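Luminescence readout; reporter = integrated firefly luciferase in P. falciparum. RBC culture at 2% hematocrit, 0.1% parasitemia final, 37 C/5% CO2; decreased signal taken as growth inhibition.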
* marks the source's active call; other numbers are inactive results; ! = repeats disagree; [ ] = dose if it differs, or a comment. This is a sample that favours compounds with a hit; in the whole collection about 11% have one here. Unless noted, calls follow the shape of the dose curve; as a rule, active = well fitted curve in the direction sought with a large enough effect; inconclusive = small, poorly fitted or top-dose-only effect, or another doubt; inactive = no such curve, though single readings can be large; an effect the other way counts as inactive or inconclusive. Potency is read from the fitted curve at half-maximal effect.

Screening O=C(COc1ccc([N+](=O)[O-])cc1)NC(C(=O)O)C(O)c1cccc([N+](=O)[O-])c1 (stereo not given) returned Pf growth 96h 10%, AMA1 RON2 block 10%, Sm TGR inh 5%, NS1 function inh 2% and Pf growth 48h 52%.
Cc1n[nH]c(C)c1CCNCc1ccc(OCC(O)CN2CCCCC2)cc1 (stereo not given) was read as Pf growth 96h inconclusive, AMA1 RON2 block 7%, Sm TGR inh 0%, NS1 function inh 2% and Pf growth 48h -2%.
`Cn1nc(C(C)(C)C)cc1C(=O)NNC(=O)c1ccc(C(F)(F)F)cc1` gave Pf growth 96h -5%, AMA1 RON2 block 77%, Sm TGR inh 9%, NS1 function inh 0% and Pf growth 48h 5%.
`COc1cccc(N/C(SC)=C(/C#N)C(=O)NCc2cccs2)c1` gave Pf growth 96h 16%, AMA1 RON2 block -12%, Sm TGR inh 4% and Pf growth 48h 9%.
For Cc1ccc(-n2c(CCC(=O)O)ccc2-c2cccs2)cc1 the results were AMA1 RON2 block 0%, Sm TGR inh 13µM*, NS1 function inh 10% and Pf growth 48h 15%.
Screening COc1cccc(-c2nc3c(c(C)nn3-c3ccccc3)c3cc(OC)c(OC)cc23)c1 returned Sm TGR inh -4%.
`Cc1cc(C)cc(NC(=O)CSc2ccc(-c3ccco3)nn2)c1` gave Pf growth 96h inconclusive, AMA1 RON2 block 4%, Sm TGR inh 22µM*, NS1 function inh -6% and Pf growth 48h 15%.
Screening COc1ccccc1NS(=O)(=O)c1cc(C(=O)N2CCN(C/C=C/c3ccccc3)CC2)ccc1C returned Pf growth 96h -15%, AMA1 RON2 block 8%, Sm TGR inh 35µM*, NS1 function inh 11% and Pf growth 48h 11%.
CN(C)c1ccc(NC(=O)c2cccc(N3C(=O)C4C5C=CC(C5)C4C3=O)c2)cc1 (stereo not given) was read as AMA1 RON2 block -3%, Sm TGR inh inconclusive, NS1 function inh -9% and Pf growth 48h 122%.
`O=C(NCCn1ccc2ccccc21)c1ccc(S(=O)(=O)N2CCCCC2)cc1` gave Pf growth 96h inconclusive, AMA1 RON2 block -18%, Sm TGR inh -4%, NS1 function inh inconclusive and Pf growth 48h 12µM*.
`O=S1(=O)CCO[C@H]2Cc3ccccc3[C@H]2N1Cc1ccccc1Br` gave Pf growth 96h 17µM*, AMA1 RON2 block -1%, Sm TGR inh -3%, NS1 function inh 0% and Pf growth 48h 12%.
CCN(CC)S(=O)(=O)c1ccc2c(c1)nc(CCC(=O)Nc1ccc(N3CCOCC3)cc1)n2C was read as Pf growth 96h inconclusive, AMA1 RON2 block -3%, Sm TGR inh -15% and Pf growth 48h 15µM*.
CC(=O)N1N=C(c2ccccc2OC(=O)/C=C/c2ccccc2)CC1c1ccccc1 (stereo not given) was read as Pf growth 96h 0%, AMA1 RON2 block inconclusive, Sm TGR inh 0%, NS1 function inh -7% and Pf growth 48h -2%.
Screening O=C(Nc1c2c(nn1-c1ccc([N+](=O)[O-])cc1)CS(=O)(=O)C2)c1cccs1 returned Pf growth 96h 5.9µM*, AMA1 RON2 block 5%, Sm TGR inh 2%, NS1 function inh inconclusive and Pf growth 48h inconclusive.
Cc1[nH]c2ccccc2c1C(=O)CN1CC(C)OC(C)C1 (stereo not given) was read as Pf growth 96h -10%, AMA1 RON2 block -1%, Sm TGR inh 32µM*, NS1 function inh -1% and Pf growth 48h 0%.
O=C1CC(c2ccccc2)CC(O)=C1C=Nc1ccc(O)cc1 (stereo not given) was read as Pf growth 96h 13µM*, AMA1 RON2 block 4%, NS1 function inh 1% and Pf growth 48h 19%.
CCc1nnc(NS(=O)(=O)c2ccc(NC(=O)c3ccc(S(=O)(=O)N(CC)CC)cc3)cc2)s1 was read as Pf growth 96h 10%, AMA1 RON2 block 7%, Sm TGR inh 1%, NS1 function inh 16% and Pf growth 48h 13µM*.
Screening Cc1ccc(-c2cc(-c3ccccc3)cc(-c3ccccc3)[n+]2-c2ccccc2C(=O)O)cc1 returned Pf growth 96h 2.9µM*, AMA1 RON2 block -9%, Sm TGR inh 2% and Pf growth 48h 10µM*.
CCOC(=O)C1CCCN(/C=C2\SC(=S)N(CC)C2=O)C1 (stereo not given) was read as Pf growth 96h -15%, AMA1 RON2 block 0%, Sm TGR inh 0%, NS1 function inh -5% and Pf growth 48h -15%.
CCOc1ccc2[nH]c(=O)c(C(c3nnnn3C3CCCCC3)N3CCN(CC)CC3)cc2c1 (stereo not given) was read as Pf growth 96h -18%[5.75 µM], AMA1 RON2 block -4%, Sm TGR inh 0%, NS1 function inh -5% and Pf growth 48h inconclusive.
